# Active and inactive are the calls of the source. Calls come from the whole dose curve; as a rule, active = well fitted activation curve with a large enough effect; inconclusive = small, poorly fitted or top-dose-only effect; inactive = no such curve, though single readings can be large or run the other way.
# Test: Confirmatory qHTS for Identification of Small Molecule Activators of Huntingtin-Antisense Promoter Activity
# Conditions: HEK293 HTT-AS promoter firefly luciferase reporter, 24 h; series mostly up to 57.5 µM; activity change, positive = activation: at the top concentration
# Outline: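 2,500 luciferase reporter HEK293 cells/well; 24 h culture; cpds up to 57.5 uM final, PTC124 50 uM ctrl; 24 h, 37C; Dual-Glo FLuc reagent, 10 min RT; lum. Norm.: vehicle 0%, zero RLU -100%.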
# Potency is the fitted concentration of half-maximal effect.
Compound,"activity change, positive = activation",Potency
Cc1cc(Nc2sc(C(=O)c3ccc(F)cc3)c(N)c2C(=O)Nc2ccc(F)cc2)ccc1Cl,-75.4% (inactive),–
CCCCN(C)CCCNC(=O)Cn1ncc2c3ccccc3n(Cc3ccccc3F)c2c1=O,-4.68% (inactive),–
CCN(C(=O)C1CCC(CNS(=O)(=O)c2cccc3nsnc23)CC1)c1ccccc1 (centres undefined),-42.6% (inactive),–
Cc1ccc(-c2cc(N)n(Cc3cccc(Cl)c3)n2)cc1,-47.6% (inactive),–
CCCCN(C)C(=O)C1CCC(CNS(=O)(=O)c2ccc(Cl)cc2)CC1 (centres undefined),-34.2% (inactive),–
CCN(c1ncnc2c1cnn2-c1cc(Cl)ccc1C)C1CCCCC1,-22.2% (inactive),–
O=c1c(-c2ccc(O)cc2)coc2cc(O)ccc12,–,8.49 µM (active)
COc1ccc(-c2onc(C)c2C)cc1S(=O)(=O)N1CCc2ccccc21,-80.5% (inactive),–
Cc1cc(C)cc(N2C(=O)CSC23C(=O)N(Cc2c(F)cccc2Cl)c2ccccc23)c1 (centres undefined),-34.4% (inactive),–
COc1ccccc1N1CCN(C(CNC(=O)C(=O)NCc2cccnc2)c2cccnc2)CC1 (centres undefined),-16.9% (inactive),–
CSc1ncc(Cl)c(C(=O)Nc2ccc(S(=O)(=O)N3CCC(C)CC3)cc2)n1,-31.6% (inactive),–
CCOc1ccc(CN2CCc3nc(N4CCN(c5ccccn5)CC4)ncc3C2)cc1OC,-65.2% (inactive),–
COc1cc(C2CC(=O)c3c([nH]c(C(=O)OCc4ccc(C)cc4)c3C)C2)cc(OC)c1OC (centres undefined),-56.6% (inactive),–
Cc1ccc(-n2ncc3c(N(C)Cc4ccccc4)ncnc32)cc1,–,0.213 µM (active)
COc1ccc(S(=O)(=O)c2cc3cc(C(C)(C)C)cc(O)c3oc2=O)cc1,-42.7% (inactive),–
Cn1cnc(=N)c2[nH]cnc21,2.01% (inactive),–
COc1cc(OC)c(C2C=C(c3ccc(C)cc3)Nc3c(C(=O)Nc4ccccc4)cnn32)cc1OC (centres undefined),0.432% (inactive),–
CCc1ccc(NC(=O)c2ccc(F)c(S(=O)(=O)N3CCC(C)CC3)c2)cc1,-23.4% (inactive),–
CSc1ccc(/C=C/c2nc3ccccc3n2S(=O)(=O)c2ccc(F)c(C)c2)cc1,–,0.135 µM (active)
CCOc1ccc(-n2ccnc2SCC(=O)Nc2ccc3c(c2)OCO3)cc1,-57.7% (inactive),–

Compound,"activity change, positive = activation",Potency
COc1cccc(Cn2c(SCc3ccc(C(=O)N4CCC(C)CC4)cc3)nc3ccncc32)c1,-25.6% (inactive),–
Cc1ccc(Cn2c(SCc3ccc(C(=O)N4CCCCC4)cc3)nc3ccncc32)cc1,-91.1% (inactive),–
Cc1cc(Nc2cccc(C(F)(F)F)c2)nc2ccc(NC(=O)c3cccnc3)cc12,-71.9% (inactive),–
COc1cccc(C(=O)Nc2nc(-c3nnn(-c4cccc(Cl)c4C)c3C)ns2)c1,-52.1% (inactive),–
CCOC(=O)c1cc2c(=O)n3ccccc3nc2n(CC2CCCO2)c1=NC(=O)c1cc(C)cc(C)c1 (centres undefined),-45.7% (inactive),–
CCc1c(C)nc2nncn2c1Nc1ccc(C(C)C)cc1,-35% (inactive),–
Cc1cc(-c2ccc(S(=O)(=O)Nc3cccc(C)c3C)s2)on1,-41.5% (inactive),–
Cc1cccc(-n2nc(C)c(C(=O)Nc3cc(C)ccc3C)c2-n2cccc2)c1,-22.1% (inactive),–
CCS(=O)(=O)c1ccc(C(=O)N2CCN(c3nc4c(OC)ccc(C)c4s3)CC2)cc1,-43% (inactive),–
COc1ccccc1N1CCN(S(=O)(=O)c2ccc(F)c(C(=O)Nc3ccc(Cl)cc3C(F)(F)F)c2)CC1,-27% (inactive),–
CCOc1ccc(NC(=O)c2ccc(F)c(S(=O)(=O)NCc3ccc4c(c3)OCO4)c2)cc1,-56.8% (inactive),–
Cc1ccc(N(C)C(=O)Cn2cnc3onc(-c4ccc(F)cc4)c3c2=O)cc1C,-14.8% (inactive),–
Cc1ccc(Cn2c(=O)c3ccccc3n3c(-c4cccc(O)c4)nnc23)cc1,-25.1% (inactive),–
NC(=O)Nc1cc(-c2ccc(CN3CCOCC3)cc2)sc1C(N)=O,–,23.9 µM (active)
Cc1ccc(NC(=O)c2ccc(F)c(S(=O)(=O)NCCc3ccccc3)c2)cc1F,-94.3% (inactive),–
CCc1ccc(NC(=O)c2cc(S(=O)(=O)N3CCCCCC3)ccc2F)cc1,-22.9% (inactive),–
CCOc1ccc(CCNC(=O)c2cccc(-n3c(C)nc4cccnc43)c2)cc1,-25.8% (inactive),–
CCOc1ccc(CCNC(=O)C(CC(C)C)N2Cc3ccccc3C2=O)cc1OCC (centres undefined),-50.7% (inactive),–
CCOc1ccccc1NS(=O)(=O)c1ccc2c(c1)CC(C)N2C(=O)C1CC1 (centres undefined),-55.1% (inactive),–
